aSyn 5UTR inh – MLPCN primary screen, SNCA 5' untranslated region. alpha-synuclein 5'UTR reporter, inhibitor activity. inhibition, % (tested at 7.5 µM). hit rate 0.82% among 300,000. AID 1813, 2009; in the data active = inhibition above about 60%;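 also: H4 neuroglioblastoma cells stably carrying SNCA 5'UTR luciferase fusion; 0% = DMSO wells and 100% = positive control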
697 NFkB inh – inhibitors of PMA/ionomycin-induced NF-kB reporter, 697 cells, primary screen, B-cell NF-kB inhibitor project, cell-based, luminescence, uHTS; 697 B-cell NF-kB luciferase reporter, 16 h; inhibition, % at 4 µM; hit rate 0.33% among 330,000; AID 435022, 2010; in the data active = inhibition above about 35%
Gli-Sufu block – Gli-Sufu pathway antagonists, primary screen, luciferase luminescence, Sufu-KO-LIGHT cells, uHTS; Sufu-KO-LIGHT fibroblasts, Gli luciferase reporter luminescence; AID 588413, 2011; hit rate 0.74% among 340,000; inhibition, % at 5 µM;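 active = inhibition above about 55%, limit read from the data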;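 also: 0% = DMSO-treated cells and 100% = wells with medium but no cells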
Jurkat NFkB inh – inhibitors of induced NF-kB luciferase reporter, primary screen, TCR NF-kB activation inhibitor project, cell-based, luminescence, uHTS; inhibition, % at 4 µM; Jurkat, PMA/ionomycin-induced NF-kB luciferase reporter; hit rate 0.53% among 330,000; in the data active = inhibition above about 50%
H9c2 TAG inh – inhibitors of triacylglycerol accumulation, primary screen, cell-based, uHTS, fluorescence, H9c2; H9c2 cells, Nile Red lipid (TAG) fluorescence; cells loaded with 200 µM oleic acid; inhibition, % at 12.5 µM; hit rate 0.66% among 230,000;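 active = pattern-corrected inhibition of lipid staining of at least 50% with the nuclear-stain viability signal not falling by more than 50%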;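 also: 0% = DMSO wells and 100% = triacsin C control wells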
Shn3 inh set2 – reduction of Shn3 3'UTR firefly luciferase signal, primary screen, Schnurri-3 inhibitor project, cell-based, Clone20 osteoblasts, set 2; hit rate 0.52% among 360,000; Clone20 osteoblast Shn3 3'UTR firefly luciferase, 24 h; inhibition, % at 12.5 µM;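 active = mean inhibition of at least 75% with every replicate also reaching 75%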;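 also: 0% = median of neutral control wells and 100% = pilot-screen positive control compound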
Jurkat NFkB conf – PMA/ionomycin-induced NF-kB reporter inhibitors, Jurkat retest, confirmation, T-cell NF-kB inhibitor project, cell-based, luminescence, single concentration; Jurkat NF-kB luciferase, 16 h; hit rate 27% among 2,700; inhibition, % at 4 µM; AID 435020, 2010; shares compounds with Jurkat NFkB inh;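 active = inhibition reaching about 45% at 4 µM in either replicate, limit read from the data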;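 also: plate controls were PMA/ionomycin stimulated DMSO wells for no effect and unstimulated DMSO wells for full effect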
Starred values were filed as active, the others as inactive; / = not tested or not shown. A selection: hits, their analogues and other compounds. The true share with any hit is near 2.3%.

SMILES	aSyn 5UTR inh	697 NFkB inh	Gli-Sufu block	Jurkat NFkB inh	H9c2 TAG inh	Shn3 inh set2	Jurkat NFkB conf
COc1ccc(-n2nnnc2-c2cccc(OC)c2)cc1	64.3*	-4.8	10.7	50.0	48.2	/	42.2
COc1ccc(C(=O)N/C(=C\c2ccc3c(c2)OCO3)C(=O)N2CCOCC2)cc1	-7.0	12.9	23.4	8.8	/	-8.4	/
CCCCNC(=O)C1(C)CCN1C(=O)Cc1ccc(OC)cc1 (stereo not drawn)	/	/	/	/	9.1	-32.6	/
c1ccc(-c2csc(Nc3ncccn3)n2)cc1	-65.6	-245.3	-95.1	-211.8	/	-95.9	-105.1
CN(C)CC/C=C1/c2ccc(F)cc2Sc2ccc(Cl)cc21	-4.9	14.4	15.2	2.6	43.8	2.7	/
O=C(CCN1C(=O)/C(=C/c2ccc3c(c2)OCO3)SC1=S)Nc1cccc(C(=O)O)c1	-16.3	-2.5	11.3	9.7	14.6	7.7	/
c1ccc(CN2CCN(c3ncccn3)CC2)cc1	-14.2	3.3	-3.1	8.8	8.4	17.1	/
Cc1ccc(N=C/C(C(=O)C(F)(F)F)=C(\O)c2ccco2)cc1Cl	-183.7	-185.5	-83.5	-183.5	/	-36.4	-7.8
O=c1cccc2n1Cc1cc3ccccc3nc1-2	-151.9	-87.4	-62.4	-90.8	12.5	-43.7	/
Cc1cccc(OC(=O)Cn2c(C(F)(F)F)nc3ccccc32)c1	19.7	9.6	0.0	-5.4	-6.9	-8.3	/
O=C(/C=C/c1ccccc1Cl)NCc1ccco1	-120.1	-30.1	-57.6	-41.2	/	-21.5	/
CCN(CC)c1ccc2c(c1)OC(N)=C(C#N)C2c1cccnc1 (stereo not drawn)	75.3*	30.9	62.3*	56.4*	33.7	8.7	6.1
CC1=C(C(=O)OCc2ccc3c(c2)OCO3)C(c2ccc(F)cc2)NC(=O)N1 (stereo not drawn)	18.9	-36.6	-12.3	59.3*	/	7.0	33.6
CC(C)OC(=O)C1C2C=CC3(CN(CC4CCCO4)C(=O)C13)O2 (stereo not drawn)	-2.2	-2.1	-1.4	11.8	-6.6	6.6	/
CCOC(=O)c1c(C)[nH]c(C)c1C(=O)COC(=O)/C=C/c1ccc(OC)cc1	/	-39.5	-6.3	50.9*	-30.9	20.4	17.1
O=[N+]([O-])c1ccc(N2CCN(c3cccc(Cl)c3)CC2)cn1	-25.2	9.8	-1.6	52.5*	/	-12.1	-12.0
Cc1cccc(NC(=S)N/N=C/c2cccc(O)c2)c1C	-36.7	-46.0	-9.7	62.1*	12.9	-0.8	7.9
O=C(Nc1ccccc1)c1cc(-c2ccccc2Cl)no1	-59.3	-0.2	-7.9	-171.6	-2.8	-64.4	-41.3
Cc1ccccc1S(=O)(=O)Cc1ccc(C(=O)N2CCN(c3cccc(C)c3C)CC2)o1	100.8*	-81.9	2.0	51.3*	/	11.8	29.1
c1ccc(-c2nnc(-c3ccccc3)o2)cc1	-95.7	-130.5	-72.7	-114.3	-26.2	-37.9	/
Cc1c(C(=O)N2CCOCC2)[nH]c2c1C(=O)CC(c1ccccc1Cl)C2 (stereo not drawn)	4.1	-56.7	40.8	52.1*	/	12.4	47.8*
Cc1cc(N)ccc1-n1nc2ccccc2n1	43.9	-9.7	-16.3	-17.9	-1.3	-21.0	/
COc1ccc(/C=C2\CN(Cc3ccccc3)C/C(=C\c3ccc(OC)c(O)c3)C2=O)cc1O	106.7*	-65.5	9.4	52.6*	/	95.8*	9.8
Cc1ccc(O)c(-c2cc(-c3ccc(F)cc3)no2)c1	-108.7	-230.1	34.9	-193.5	-6.8	-38.9	-144.4
O=C(COC(=O)c1cccc(OC(F)F)c1)Nc1cccc(S(=O)(=O)N2CCCC2)c1	/	0.6	-3.5	62.5*	0.3	-13.9	10.8
SMILES	aSyn 5UTR inh	697 NFkB inh	Gli-Sufu block	Jurkat NFkB inh	H9c2 TAG inh	Shn3 inh set2	Jurkat NFkB conf
COc1ccccc1-c1sc2cc3c(cc2c1-c1ccc2c(c1)OCO2)OCO3	/	-14.3	-0.2	-26.4	12.1	2.7	/
Cc1ccc(NS(=O)(=O)c2ccc(C(=O)NC3CCN(Cc4ccccc4)CC3)cc2)cc1	/	15.5	15.3	57.1*	7.8	84.9*	58.8*
COc1ccc(C(=O)NNc2ccccc2)cc1OC	30.2	24.8	-1.2	10.4	/	-1.8	/
CSc1ccc(CN2CCN(Cc3ccc([N+](=O)[O-])cc3)CC2)cc1	17.9	-23.8	15.8	54.8*	-7.0	21.8	25.8
Clc1cccc(-c2nnc(-c3ccccc3)o2)c1	-37.5	-227.0	-4.5	-183.9	/	-63.8	-93.4
CCCCCCCn1c2c(c(=N)c3ccccc31)CCC2	79.4*	25.3	88.9*	72.0*	15.0	97.1*	66.8*
CCOc1ccc(-c2c(=O)n(OCc3nc4ccccc4[nH]3)c3ccccc3[n+]2[O-])cc1	-111.9	-11.7	0.7	-23.3	-9.8	-23.4	/
Nc1cc(C(=O)N2CCN(c3ccc([N+](=O)[O-])cc3)CC2)ccc1N1CC2CC(C1)c1cccc(=O)n1C2 (stereo not drawn)	-7.8	2.2	-4.5	2.8	/	-2.2	/
O=C(Nc1ccccc1)c1nnsc1S(=O)c1ccc(Cl)cc1 (stereo not drawn)	-103.5	-80.4	-0.4	-46.0	-31.3	69.5	/
O=C(C[n+]1cc(-c2ccccc2)n2c1CCCCC2)c1ccc(Br)cc1	12.7	7.3	30.6	9.7	4.2	13.4	/
CC(C)Sc1ncnc2c1oc1ccccc12	-58.2	8.2	9.5	-20.8	/	-37.8	/
c1ccc(-c2cc3c(ccc4nonc43)nn2)cc1	-96.4	-47.2	-23.9	-22.0	10.3	-37.6	/
CCCOCCOC(=O)c1[nH]c2c(c1C)C(=O)CC(c1cc(OC)ccc1OC)C2 (stereo not drawn)	20.2	-45.6	5.6	71.7*	16.9	28.8	35.3
O=C(Nc1ccc(Br)cc1)c1cc(-c2ccncc2)nc2ccccc12	/	-31.7	-4.0	57.2*	23.9	-2.2	27.6
COc1cccc(-n2c(CNc3ccc(F)cc3)nnc2SCC(N)=O)c1	4.1	1.0	3.2	5.4	/	23.9	/
CC(C)Cc1c(O)nc(SCC(=O)Nc2ccc3c(c2)CCC3)[nH]c1=O	-23.1	-2.2	-6.5	0.6	/	-10.0	/
CC1=Nc2cc(C(=O)NCCCOC(C)C)ccc2Sc2ccc(C)cc21	76.6*	1.0	-2.8	63.7*	46.7	7.6	32.2
Nc1ccccc1-c1nnc(-c2ccc(-c3ccccc3)cc2)o1	-191.9	-175.0	-68.5	-154.2	/	-80.2	-73.7
Cc1ccc(S(=O)(=O)Nc2ccc3cn[nH]c3c2)c(C)c1	/	-1.4	7.7	1.8	-4.5	15.7	/
COc1ccc(-n2nc3c(N4CCC(C(=O)NCc5ccccc5C)CC4)nnc(C)c3c2C)cc1	21.6	-50.3	1.2	2.1	/	23.7	/
O=C(Nc1ccc(NC(=O)c2cccs2)cc1)c1cccs1	-140.8	-0.6	-42.7	-82.1	/	-124.5	/
